Reference: PubChem BioAssay
A number with no mark means an inactive call. Calls of active or inactive are those of the source.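 Rule for the calls, unless noted: active = compounds that lower viability of the colon cancer cells in the luminescence readout, with no numeric limit stated; inactive = the rest.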

Assay: HCT116 colon cancer cell growth inhibition, primary screen, CellTiter-Glo luminescence, NPC library (AID 1117342;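 active = compounds that lower survival of HCT116 colon cancer cells in the luminescence readout, no numeric limit stated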)
Settings: at 20 µM (top of the series)

Structure (SMILES) | inhibition of viability
O=C(OCC(O)CO)c1ccccc1Nc1ccnc2c(C(F)(F)F)cccc12 (stereo not drawn) | 12%
CCN1CCCC1=O | -2.03%
NC(=O)NC1N=C([O][Al])NC1=O (stereo not drawn) | 2.07%
CC1CCCCN1CCCOC(=O)c1ccc(OC2CCCCC2)cc1 (stereo not drawn) | 83.6% (active)
NC[C@H]1O[C@H](O[C@H]2[C@@H](O)[C@@H](O[C@H]3O[C@H](CO)[C@@H](O)[C@H](N)[C@@H]3O)[C@H](N)C[C@@H]2N)[C@H](N)C[C@H]1O | -0.2%
O=P(O)(O)C(Sc1ccc(Cl)cc1)P(=O)(O)O | 4.3%
Cc1onc(-c2c(Cl)cccc2Cl)c1C(=O)Cl | 13.6%
Cc1cccc(N(C)C(=S)Oc2ccc3c(c2)CCC3)c1 | 55.5% (active)
CCCCCCCCCCCCCCCCCCO | -11.1%
Oc1ccc(Cl)cc1Sc1cc(Cl)ccc1O | 102% (active)
CC1CN(c2cc3c(cc2F)c(=O)c(C(=O)O)cn3-c2ccc(F)cc2F)CCN1 (stereo not drawn) | 10.7%
CCCCCCCCCCCCCCCC(=O)OC(C)C | 3.07%
CC(=O)Oc1ccc(C2(c3ccc(OC(C)=O)cc3)Oc3ccccc3NC2=O)cc1 | 83.3% (active)
CC(=O)Nc1ccn(C2COC(COC(=O)c3ccccc3)O2)c(=O)n1 (stereo not drawn) | 56.5% (active)
CCc1cc(S(=O)(=O)O)c2cc(C(C)C)cccc1-2 | 1.1%
CCCc1ncc(C(=O)O)s1 | 5.1%
CN1C(CSCC(F)(F)F)Nc2cc(Cl)c(S(N)(=O)=O)cc2S1(=O)=O (stereo not drawn) | 30.1%
CCCCCC[C@@H](CCC)C(=O)O | 17.7%
Cc1ccccc1C(=O)Nc1ccc(C(=O)N2CCCC(N(C)C)c3ccccc32)cc1 (stereo not drawn) | 80.2% (active)
Cn1c(=O)c2[nH]c(Br)nc2n(C)c1=O | -3.7%
CN1CC(=O)NC1=N | -3.43%
C=CCN1CCc2nc(N)sc2CC1 | -4%
CO/N=C(\C(=O)O)c1csc(NC(=O)CCl)n1 | -2%
Cc1cc(CC(=O)O)c(C)n1-c1ccc(Cl)cc1 | 7.9%

Assay: reduced SW480 viability measured with CellTiter-Glo, NPC library, primary (AID 1117343)
Settings: CellTiter-Glo luminescence; at 20 µM (top of the series)

Structure (SMILES) | viability decrease (inhibition)
CC(O)CCCCn1c(=O)c2c(ncn2C)n(C)c1=O (stereo not drawn) | 3.8%
O=C(O)C(Cc1cc(I)c(O)c(I)c1)c1ccccc1 (stereo not drawn) | 50.4% (active)
CCC(C(=O)O)c1ccc(N2Cc3ccccc3C2=O)cc1 (stereo not drawn) | -8.7%
O=C(N/N=C/c1ccccc1O)c1ccncc1 | 106% (active)
CC12CCC(C[N+](C)(CCC[N+](C)(C)C)C1)C2(C)C (stereo not drawn) | 7.3%
CC1(C)OC[C@@H](COC(=O)CCc2ccc(OC[C@@H](O)CNCCNC(=O)N3CCOCC3)cc2)O1 | 33.8%
O=C(Nc1ncc([N+](=O)[O-])s1)c1cccs1 | 43.6%
COc1cc(NS(=O)(=O)c2ccc(N)cc2)nc(C)n1 | -9%
Cc1ccc(S(=O)(=O)NC(=O)NC2CCCCC2)cc1 | 17.6%
C=CCOc1cc(Cl)ccc1C(=O)NCCN(CC)CC | 32.4%
COc1cc(/C=C/C(=O)O[C@H]2CC[C@]34C[C@]35CC[C@]3(C)[C@@H]([C@H](C)CCC=C(C)C)CC[C@@]3(C)[C@@H]5CC[C@H]4C2(C)C)ccc1O | -10.1%
C[C@@H](O)[C@H](N)C(=O)O | 13.3%
CCOc1ccccc1O[C@H](c1ccccc1)[C@H]1CNCCO1 | 6.2%
O=C(/C=C/c1ccccc1)OCc1ccccc1 | 19.3%
CN[C@H](CC(C)C)C(=O)N[C@H]1C(=O)N[C@@H](CC(N)=O)C(=O)N[C@H]2C(=O)N[C@H]3C(=O)N[C@H](C(=O)N[C@H](C(=O)O)c4cc(O)cc(O)c4-c4cc3ccc4O)[C@H](O)c3ccc(c(Cl)c3)Oc3cc2cc(c3O[C@@H]2OC(CO)[C@@H](O)[C@H](O)[C@@H]2O[C@H]2C[C@](C)(N)[C@H](O)[C@H](C)O2)Oc2ccc(cc2Cl)[C@H]1O (stereo partly drawn) | 5%
O=C(OCC(O)CO)c1ccccc1Nc1ccnc2c(C(F)(F)F)cccc12 (stereo not drawn) | 30.4%
CCN1CCCC1=O | -20.4%
NC(=O)NC1N=C([O][Al])NC1=O (stereo not drawn) | 19.8%
CC1CCCCN1CCCOC(=O)c1ccc(OC2CCCCC2)cc1 (stereo not drawn) | 111% (active)
NC[C@H]1O[C@H](O[C@H]2[C@@H](O)[C@@H](O[C@H]3O[C@H](CO)[C@@H](O)[C@H](N)[C@@H]3O)[C@H](N)C[C@@H]2N)[C@H](N)C[C@H]1O | 39.1%

Structure (SMILES) | viability decrease (inhibition)
O=P(O)(O)C(Sc1ccc(Cl)cc1)P(=O)(O)O | 2.6%
Cc1onc(-c2c(Cl)cccc2Cl)c1C(=O)Cl | 17%
Cc1cccc(N(C)C(=S)Oc2ccc3c(c2)CCC3)c1 | 42.6%
CCCCCCCCCCCCCCCCCCO | 0.9%
Oc1ccc(Cl)cc1Sc1cc(Cl)ccc1O | 122% (active)
CC1CN(c2cc3c(cc2F)c(=O)c(C(=O)O)cn3-c2ccc(F)cc2F)CCN1 (stereo not drawn) | 16.6%
CCCCCCCCCCCCCCCC(=O)OC(C)C | -0.2%
CC(=O)Oc1ccc(C2(c3ccc(OC(C)=O)cc3)Oc3ccccc3NC2=O)cc1 | 60.2% (active)
CC(=O)Nc1ccn(C2COC(COC(=O)c3ccccc3)O2)c(=O)n1 (stereo not drawn) | 26.9%
CCc1cc(S(=O)(=O)O)c2cc(C(C)C)cccc1-2 | -19%
CCCc1ncc(C(=O)O)s1 | 2.1%
CN1C(CSCC(F)(F)F)Nc2cc(Cl)c(S(N)(=O)=O)cc2S1(=O)=O (stereo not drawn) | -4.4%
CCCCCC[C@@H](CCC)C(=O)O | 14%
Cc1ccccc1C(=O)Nc1ccc(C(=O)N2CCCC(N(C)C)c3ccccc32)cc1 (stereo not drawn) | 80.2% (active)
Cn1c(=O)c2[nH]c(Br)nc2n(C)c1=O | -17.4%
CN1CC(=O)NC1=N | -155%
C=CCN1CCc2nc(N)sc2CC1 | 2.6%
CO/N=C(\C(=O)O)c1csc(NC(=O)CCl)n1 | -1.7%
Cc1cc(CC(=O)O)c(C)n1-c1ccc(Cl)cc1 | 11.7%
